According to PubChem BioAssay AID1508625 (Wald Lab, School of Medicine, Case Western Reserve …, 2021):

Assay: small molecules boosting NK-mediated OVCAR3 lysis – imaging, primary NK cells, calcein-AM imaging, primary screen (AID 1508625);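 also: compound given to NK cells 16 h before adding targets at 1.5 to 1 ratio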;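 as to z-score: more negative robust z means stronger NK killing of tumor cells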
Settings: OVCAR3 lysis by primary NK cells, at 5 µM; z-score: measured here: robust Z-score, single-point normalisation

Row | SMILES | corrected activity, negative = more killing [%] | z-score
1 | CCN(CC)CCCn1c(=S)[nH]c2cc(C(=O)OC)ccc2c1=O | -3.76 | -0.997
2 | CCC(Sc1nc(C)cc(C)n1)C(=O)Nc1nnc(C)s1 (configuration not stated) | -9.03 | -2.8
3 | CC1(C)CC(=O)C(CCC(=O)c2ccccc2)C(C)(C)N1 (configuration not stated) | -2.46 | -0.733
4 | COc1cc2c(cc1NC(=O)COc1ccccc1F)oc1ccccc12 | 0.193 | 0.0792
5 | COC(=O)c1ccc(Sc2ccc(C)cc2)c([N+](=O)[O-])c1 | -2.5 | -0.675
6 | O=C(NN=Cc1cccc2ccccc12)c1cncc(Br)c1 | -7.56 | -2.98
7 | CCOC(=O)c1ccc(NC(=O)C2CCN(C(=O)c3cccs3)CC2)cc1 | -6.67 | -2.48
8 | COc1ccccc1C(=O)CC1(O)C(=O)Nc2ccccc21 (configuration not stated) | -4.9 | -1.82
9 | COc1ccc(OC)c(-n2c(=S)[nH]c3cc(C(=O)Nc4ccc5c(c4)CCC5)ccc3c2=O)c1 | -3.65 | -1.16
10 | Cc1ccc(C=C(NC(=O)c2ccc(C)cc2)c2nc3ccccc3[nH]2)cc1 | -1.41 | -0.73
11 | COc1c(Cl)cccc1NC(=O)c1cccc2ccccc12 | -3.52 | -1.31
12 | CC1CCC2C(=O)N(c3ccc(NCCc4ccccn4)c([N+](=O)[O-])c3)C(=O)C2C1 (configuration not stated) | -4.66 | -1.69
13 | Brc1cccc(-c2nnc3sc(CN4CCOCC4)cn23)c1 | -6.12 | -1.74
14 | Cc1nn(C(=O)c2cccnc2)c(C)c1Sc1ccc(Cl)cc1 | -1.68 | -0.87
15 | COc1cc(OC)c(CN2CCN3CCCC3C2C)cc1Br (configuration not stated) | -2.76 | -1.21
16 | CC(C)c1ccc(NC(=O)c2cc(S(=O)(=O)N3CCN(c4ccccc4)CC3)ccc2F)cc1 | -8.98 | -2.42
